Source: PubChem BioAssay AID1903 (Southern Research Specialized Biocontainment Screening …, 2009)
The campaign covered roughly 310,000 compounds. About 1,200 (0.39%) were called active. The rule behind the calls is not given here. The list is a sample of the results. Entries with a potency or affinity are not part of this list.

Molecular target: Large T antigen (Simian virus 40) (UniProt P03070)
Test: TAg ATPase/helicase activity blockers – biochemical (AID 1903)
Conditions: SV40 large T antigen ATPase/helicase inhibition assay; at 20 µM; active compounds read high

Sequence of Large T antigen (Simian virus 40) (P03070 whole entry, looked up): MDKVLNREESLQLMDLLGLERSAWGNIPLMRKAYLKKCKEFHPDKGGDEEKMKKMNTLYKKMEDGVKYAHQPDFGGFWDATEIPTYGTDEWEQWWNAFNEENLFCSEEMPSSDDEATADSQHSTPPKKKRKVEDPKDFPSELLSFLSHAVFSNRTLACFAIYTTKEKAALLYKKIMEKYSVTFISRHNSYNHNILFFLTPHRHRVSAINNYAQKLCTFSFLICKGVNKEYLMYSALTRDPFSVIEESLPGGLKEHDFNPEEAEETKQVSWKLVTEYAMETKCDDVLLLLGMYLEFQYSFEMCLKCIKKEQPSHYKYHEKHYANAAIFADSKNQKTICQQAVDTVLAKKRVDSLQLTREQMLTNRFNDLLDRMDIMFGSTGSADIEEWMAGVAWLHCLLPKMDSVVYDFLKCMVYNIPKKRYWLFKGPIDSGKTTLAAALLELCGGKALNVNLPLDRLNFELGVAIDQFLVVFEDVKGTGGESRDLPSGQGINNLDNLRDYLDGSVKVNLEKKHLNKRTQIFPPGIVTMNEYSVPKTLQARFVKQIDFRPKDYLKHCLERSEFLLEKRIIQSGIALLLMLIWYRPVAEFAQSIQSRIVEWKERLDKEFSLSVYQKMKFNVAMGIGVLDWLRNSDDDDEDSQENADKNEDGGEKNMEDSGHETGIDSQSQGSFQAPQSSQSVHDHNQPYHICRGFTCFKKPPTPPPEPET

inhibition, inactive:
O=C(CCN1CCN(c2ccc(Cl)cc2)CC1)Nc1nccs1 17.1%
COC(=O)c1ccc(CN2CCC(n3nccc3NC(=O)C3CCCC3)CC2)cc1 20%
O=C(COC(=O)C1(c2ccccc2)CC1)NNC(=O)c1ccccc1 11.2%
COc1cc(C=O)ccc1OCCOCCOc1cc(C)ccc1Cl 10.5%
O=C(c1ccc(-c2ccc([N+](=O)[O-])cc2)o1)N1CCCCC1 9.33%
Cc1ccc(N2NC(=O)/C(=C/c3ccc(-c4ccc(Cl)c(C(=O)O)c4)o3)C2=O)cc1C 33.6%
O=C(O)c1cc(-c2ccc(/C=C3/SC(=S)N(Cc4ccccc4)C3=O)o2)ccc1Cl 24.7%
Cc1ccc(N2NC(=O)/C(=C/c3ccc(-c4ccc(Cl)c(C(=O)O)c4)o3)C2=O)cc1 14.8%
O=C(O)c1cc(-c2ccc(/C=C3\NC(=O)N(c4ccc(Cl)cc4)C3=O)o2)ccc1Cl 31.3%
C#CCN1C(=O)S/C(=C\c2ccc(-c3ccc(Cl)c(C(=O)O)c3)o2)C1=O 11.9%
CCOC(=O)CN1C(=O)S/C(=C\c2ccc(-c3ccc(C(=O)O)c(Cl)c3)o2)C1=O 17%
O=C(CCN1C(=O)C2CC=C(Cl)CC2C1=O)Nc1ccccc1O (centres undefined) 3.99%
C/C(=N\Nc1ccc(C(=O)O)cc1)c1ccc(S(=O)(=O)NCc2ccco2)cc1 11%
CCc1cccc(C)c1NC(=O)c1ccc2c(c1)CCN2S(C)(=O)=O 1.63%
Nc1ccc2c(c1)C(=O)c1ccccc1C2=O 7.9%
Nc1ccc2c(c1)Cc1cc([N+](=O)[O-])ccc1-2 7.98%
CC(=O)N1CCN(C(=O)CSc2nc3c(cnn3-c3ccccc3)c(=O)[nH]2)CC1 2.65%
Cc1cccc2cc(CN(CCCN3CCOCC3)Cc3nnnn3C(C)(C)C)c(=O)[nH]c12 10%
O=C(Nc1ccccc1Cl)N1CCSc2ccccc21 5.32%
CCCCn1c(=O)c2ccccc2c2ccccc2c1=O 3.41%
CCCn1c(=O)c2ccccc2n2c(SCC(=O)c3ccccc3)nnc12 16.8%
COc1cccc(-n2c(SCC(N)=O)nc3ccccc3c2=O)c1 4.09%
COCCCn1c(=O)c2ccccc2c2ccccc2c1=O -0.58%
CCCn1c(=O)c2ccccc2n2c(SCC(N)=O)nnc12 9.05%
Cc1nnc2n(-c3ccccc3)c(=O)c3ccccc3n12 -1.7%
CCCCCn1c(=O)c2ccccc2n2c(CCl)nnc12 15.8%
COCCCn1c(=O)c2ccccc2n(Cc2ccccc2)c1=O 7.67%
Cn1c(CNC(=O)C(Cc2ccccc2)NC(=O)c2cccc(F)c2)cc(=O)n(C)c1=O (centres undefined) -0.65%
O=C(NNC(=O)c1ccc[nH]1)c1cc(Cl)cc(Cl)c1 10.3%
COc1ccccc1C(=O)NNC(=O)c1ccc(NS(=O)(=O)c2cccs2)cc1 16.7%
O=S(=O)(c1ccccc1)N1CCN(Cc2ccc(Cl)cc2)CC1 10.3%
O=C1CCCC/C1=C/Nc1cccc(C(F)(F)F)c1 18.4%
CC1SCC(NC(=O)c2ccccc2Cl)CS1 (centres undefined) 8.46%
CC(=O)OCCN1C(=O)c2cccc3cc([N+](=O)[O-])cc(c23)C1=O 14.1%
Cc1ccc(-c2[nH]ncc2C(=O)c2ccc(Br)cc2)c(O)c1 7.57%
CCCN1C(=O)C(NC(=O)c2ccncc2)(C(F)(F)F)C2=C1CC(C)(C)CC2=O (centres undefined) -1.41%
Cc1ccc(/C=C/c2onc(C)c2S(=O)(=O)N2CCC(C(=O)NC(C)(C)C)CC2)cc1 2.7%
CC(C)C(=O)Nc1ccc(-c2csc(-c3ccccc3)n2)cc1 1.63%
CC(C)C(=O)Nc1cccc(-c2csc(-c3ccccc3)n2)c1 -59.4%
CCOC(=O)Cc1csc(NC(=O)/C=C/c2cccc(Br)c2)n1 -3.33%
COc1cc(C(=O)Nn2c(C)nc3ccccc3c2=O)cc(OC)c1OC 7.45%
CSc1ccc(/C=C2/C(=N)N3N=C(CC(=O)N4CCCC4)SC3=NC2=O)cc1 12.1%
C=CCOc1ccc(/C=C2/C(=N)N3N=C(CC(=O)N4CCCC4)SC3=NC2=O)cc1OC 11.3%
COc1ccc(/C=C2/C(=N)N3N=C(CC(=O)N4CCCC4)SC3=NC2=O)cc1OC 14.2%
Cc1ccc(/C=C2\C(=N)N3N=C(CC(=O)N4CCCCC4)SC3=NC2=O)cc1 26.9%
CSc1ccc(/C=C2\C(=N)N3N=C(CC(=O)N4CCCCC4)SC3=NC2=O)cc1 26.3%
Cc1ccc(/C=C2/C(=N)N3N=C(CC(=O)N4CCCC4)SC3=NC2=O)cc1 30.2%
CCc1ccc(/C=C2\C(=N)N3N=C(CC(=O)N4CCCCC4)SC3=NC2=O)cc1 10.1%
CC(C)c1ccc(/C=C2\C(=N)N3N=C(CC(=O)N4CCCCC4)SC3=NC2=O)cc1 36.9%
COc1cc([N+](=O)[O-])ccc1NC(=O)CCCOc1cc(C)ccc1C 8.46%
CCOC(=O)c1nn(-c2ccc(Cl)cc2)c2nc(Nc3ccccc3)cc(=O)n12 5.22%
COc1ccc(C(=O)Nc2ccc(C)cc2C(=O)c2ccccc2)c(OC)c1 5.96%
Cc1ccccc1CNC(=O)c1ccccc1N 14.8%
CCn1cc(/C=C/C(=O)Nc2ccn(Cc3c(F)c(F)c(F)c(F)c3F)n2)cn1 -8.72%
NC(=O)c1ccc(NC(=O)CSc2cn(CC(=O)N3CCOCC3)c3ccccc23)cc1 2.11%
COc1ccc(Nc2ccc(Cl)nn2)cc1 17.6%
C/C(=N\Nc1ncc(Br)cn1)c1cccc([N+](=O)[O-])c1 10.7%
Cc1ccc(/C=C2/C(=N)N3N=C(CC(=O)N4CCCC4)SC3=NC2=O)o1 -4.18%
N=C1/C(=C\c2ccc(Br)o2)C(=O)N=C2SC(CC(=O)N3CCOCC3)=NN12 36.3%
